Results on six molecules are retold here after PubChem BioAssay (NCATS).

Assay [1] in a line: qHTS to identify inhibitors of the type 1 interferon - major histocompatibility complex class I in skeletal muscle: primary screen against the NCATS Mechanism Interrogation Plate v5.0 (MIPE) Libary (AID 1347411). Note: nearly all actives have a fitted effect of over 65% in size. Note: potency is the fitted concentration of half-maximal effect. In short, it runs like this:
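Cells were genome-edited human myoblasts carrying a HiBit tag on endogenous HLA-B. They were treated with IFN-beta (4.0 ng/ml) and titrated compounds (top 46 uM) for 24 hrs before lytic HiBiT detection.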
Background: In qHTS, concentration-response curves come from the screen itself.

Assay [2] can be described thus: Primary qHTS for inhibitors of nuclear receptor binding SET domain protein 2 (NSD2) in an isogenic RCH-ACV NSD2 p.E1099K mutant (9B) (AID 1645876). Note: nearly all actives have a fitted effect of over 70% in size. Note: potency is the fitted concentration of half-maximal effect.
Assay [3] has as its target Glutathione peroxidase 1 (Homo sapiens) (UniProt P07203). In words: Primary qHTS Assay for Inhibitors of Recombinant Selenoprotein Glutathione Peroxidase 1 (GPX1) (AID 1845191). Note: nearly all actives have a fitted effect of over 65% in size. In outline: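 GR-coupled assay: compounds preincubated 30 min at room temperature with GPX1, then reaction started with CHP; final 10 nM GPX1, 1 mM GSH, 0.5 mM CHP, 0.5 mM NADPH, 100 nM GR, 0.01% BSA, pH 7.5 Tris buffer. NADPH fluorescence (340/450 nm) read at 0 and 15 min.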

Assay [4] can be described thus: qHTS drug screen for cell cycle checkpoint inhibitors in PARPi-resistant BRCA-mutant ovarian cancer cell lines. (AID 1963452; calls by dose curve). The following applies: PEO1/OlaR viability, CellTiter-Glo luminescence, 96 h, stronger effect = lower value. In short, it runs like this: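 PEO1, PEO4 and PEO1/OlaR ovarian cancer cells, 600 per well, exposed 96 h at 37C to a dilution series. Viability read by CellTiter-Glo luminescence, normalized to DMSO and empty wells; activity summarized as Z-AUC.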

In assay [5] the target is Phospholipid hydroperoxide glutathione peroxidase GPX4 (Homo sapiens) (UniProt P36969). The assay is described as follows: Primary qHTS Assay for Inhibitors of Recombinant Selenoprotein Glutathione Peroxidase 4 (GPX4) (AID 1845192). Note: nearly all actives have a fitted effect of over 65% in size. The following applies: outcome: dose series up to 50 µM unless noted. In short, it runs like this:
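GR-coupled assay: recombinant GPX4 preincubated 30 min with compound at room temperature; final 200 nM GPX4, 1 mM GSH, 0.5 mM cumene hydroperoxide, 0.5 mM NADPH, 100 nM GR, 0.01% BSA, pH 7.5 Tris. NADPH fluorescence (340/450 nm) read at 0 and 15 min.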

Where [6] appears, read: measured here: PEO1 parental Z-AUC.

“And” between values parts separate entries of the source, which are not always exact repeats. Equal entries are not always repeated. Inconclusive results are not listed. The source made the active and inactive calls. Unless noted, calls come from the whole dose curve; as a rule, active = well fitted curve in the direction sought with a large enough effect; inconclusive = small, poorly fitted or top-dose-only effect, or another doubt; inactive = no such curve, though single readings can be large; an effect the other way counts as inactive or inconclusive.

Sequence of Phospholipid hydroperoxide glutathione peroxidase GPX4 (Homo sapiens) (P36969 whole entry, looked up): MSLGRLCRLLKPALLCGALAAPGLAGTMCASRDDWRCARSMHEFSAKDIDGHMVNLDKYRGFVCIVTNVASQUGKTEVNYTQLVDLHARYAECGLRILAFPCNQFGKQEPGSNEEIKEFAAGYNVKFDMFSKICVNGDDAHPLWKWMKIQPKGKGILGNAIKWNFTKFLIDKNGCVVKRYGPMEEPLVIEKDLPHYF
Sequence of Glutathione peroxidase 1 (Homo sapiens) (P07203 whole entry, looked up): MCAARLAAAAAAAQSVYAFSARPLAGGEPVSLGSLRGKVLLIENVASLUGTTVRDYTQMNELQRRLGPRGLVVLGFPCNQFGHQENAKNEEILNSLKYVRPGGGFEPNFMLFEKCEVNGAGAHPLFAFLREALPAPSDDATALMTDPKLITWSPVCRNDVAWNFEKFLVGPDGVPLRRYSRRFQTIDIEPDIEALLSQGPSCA

Take `Cc1cc(C)c2c(c1)[C@@H](N(Cc1cc(C(F)(F)F)cc(C(F)(F)F)c1)c1nnn(C)n1)CCCN2CC1CCC(C(=O)O)CC1` (stereo partly specified): the Potency result in assay [1], in assay [2] and in assay [3] was “inactive” throughout. The Z-AUC in assay [4] is 0.561 (inactive); in assay [4] (setting [6]), 1.04; in assay [4] (measured here: PEO4 Z-AUC), 0.634.
In the case of `CCS(=O)(=O)N1CCC(C(C)n2c(C)c(C(=O)NCc3c(OC)cc(C)[nH]c3=O)c3ccccc32)CC1` (stereo unspecified), the Potency entry in assay [1], in assay [2], in assay [3] and in assay [5] was “inactive” each time. Also, the Z-AUC in assay [4] is 1.37 (inactive); in assay [4] (setting [6]) it was 0.975; in assay [4] (measured here: PEO4 Z-AUC) it was 0.959.
In the case of `Cc1cc(-n2c(=O)ccc3cnc4[nH]ccc4c32)ccc1F`, the Potency in assay [1] is 4.15 µM (active); in assay [2], 18.6 µM (active). Moreover, the Potency result in assay [3] and in assay [5] was “inactive” throughout. Besides, the results for the Z-AUC in assay [4], in assay [4] (setting [6]) and in assay [4] (measured here: PEO4 Z-AUC) were -0.465 (inactive), 0.0709 and 0.281, respectively.
Consider `Cc1onc(-c2ccc(F)cc2)c1COc1ccc(C(=O)N2CCS(=O)(=O)CC2)cn1`, for which the Potency entry in assay [1], in assay [2], in assay [3] and in assay [5] was “inactive” in each case. For the same molecule, the Z-AUC in assay [4] was 0.971 (inactive); in assay [4] (setting [6]) it was 1.31; in assay [4] (measured here: PEO4 Z-AUC), 0.844.
Consider `CN(C)CCN1C(=O)c2cccc3cc(NC(N)=O)cc(c23)C1=O`, for which the Potency in assay [1] is 7.39 µM (active); in assay [2], 2.35 µM (active). The Potency entry in assay [3] and in assay [5] was “inactive” throughout. Moreover, the Z-AUC is -0.63 (inactive) in assay [4], -1.2 in assay [4] (setting [6]) and -1.08 in assay [4] (measured here: PEO4 Z-AUC).
As for `C/C(=N\NC(=O)c1cccc(S(=O)(=O)N2CCOCC2)c1)c1cc(Cl)ccc1O`, the Potency result in assay [1], in assay [3] and in assay [5] was “inactive” in each case. The Potency in assay [2] is 2.09 µM (active). Besides, the Z-AUC in assay [4] is -1.37 (inactive) and -1.59 (inactive); in assay [4] (setting [6]) it was -1.95 and -1.28; in assay [4] (measured here: PEO4 Z-AUC), -2.11 and -1.42.
